The full list was thinned out, with hits kept by preference.
PKM2 activator: PKM2 (human) enzyme activation; purified PKM2, Kinase-Glo ATP luminescence, activation; response scale: 0% is enzyme alone, no compound; Potency, µM (series often up to 57.5 µM), most hits filed as activators; hit rate 0.34% among 260,000; also: nearly all actives have a fitted effect of over 55% in size
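Purified hPK-M2 (>95%) run at intermediate activity with 0.1 mM ADP and 0.5 mM PEP in 50 mM imidazole pH 7.2, KCl, MgCl2; 1 h room temperature. ATP formed read by Kinase-Glo luminescence; normalized to uninhibited and no-enzyme controls.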
JMJD2E inh: inhibitors of human JMJD2E histone demethylase | B2RXH2 | JMJD2E catalytic domain, FDH-coupled NADH fluorescence (FDH is formaldehyde dehydrogenase) | Potency, µM (top dose mostly 57.1 µM), hits mostly inhibitors | hit rate 1.6% among 230,000; active = well fitted inhibition curve with a large enough effect, not every such curve was filed as active; inconclusive = small, poorly fitted or top-dose-only effect, or another doubt; inactive = no such curve, though single readings can be large or run the other way; also: nearly all actives have a fitted effect of over 50% in size
BLM inh-1: Bloom syndrome helicase (human) inhibition; recombinant BLM DNA unwinding, fluorescence dequenching; hit rate 0.2% among 350,000; Potency, µM (titrated, usually from 56.1 µM), actives largely listed as inhibitors; P54132; also: nearly all actives have a fitted effect of over 35% in size
APE1 inh-1: APE1 (human) endonuclease inhibition; AID 2517; hit rate 0.35% among 350,000; Potency, µM (top dose mostly 65.8 µM), most hits filed as inhibitors; recombinant APE1, TAMRA/BHQ-2 abasic DNA cleavage fluorescence; P27695; also: nearly all actives have a fitted effect of over 55% in size
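Endonuclease cleavage of a quenched abasic-site DNA duplex (50 nM) by APE1 (0.75 nM) was tracked by TAMRA dequenching. Compounds were preincubated with enzyme 15 min at room temperature; data normalized to buffer-only and DMSO wells plus NSC13755 control.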
RECQ1 inh-1: inhibitors of human RECQ1 DNA helicase. RECQ1 DNA unwinding, red fluorescence kinetic read. Potency, µM (series often up to 57.3 µM), hits mostly inhibitors. P46063. hit rate 0.54% among 240,000; also: nearly all actives have a fitted effect of over 30% in size
Target sequence (P46063 whole entry, looked up): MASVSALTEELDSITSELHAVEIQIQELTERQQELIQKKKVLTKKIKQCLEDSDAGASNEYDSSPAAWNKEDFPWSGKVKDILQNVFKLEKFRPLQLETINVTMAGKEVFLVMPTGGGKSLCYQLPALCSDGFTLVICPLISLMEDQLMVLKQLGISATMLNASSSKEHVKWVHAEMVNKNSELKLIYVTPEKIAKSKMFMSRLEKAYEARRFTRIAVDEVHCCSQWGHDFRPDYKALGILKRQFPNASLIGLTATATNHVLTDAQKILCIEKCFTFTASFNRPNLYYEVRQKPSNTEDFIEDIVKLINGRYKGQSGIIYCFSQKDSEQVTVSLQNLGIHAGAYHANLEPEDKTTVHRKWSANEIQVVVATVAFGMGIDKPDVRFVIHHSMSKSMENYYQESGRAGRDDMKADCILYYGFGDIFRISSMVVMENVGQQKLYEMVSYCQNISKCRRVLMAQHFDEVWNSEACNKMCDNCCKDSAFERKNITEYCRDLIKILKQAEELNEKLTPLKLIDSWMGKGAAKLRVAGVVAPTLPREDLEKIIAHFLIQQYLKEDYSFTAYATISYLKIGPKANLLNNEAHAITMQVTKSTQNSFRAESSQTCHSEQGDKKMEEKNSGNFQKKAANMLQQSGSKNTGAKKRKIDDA
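50 nM RECQ1T1 preincubated 15 min with compound in Tris pH 8.0 buffer with MgCl2, DTT, Tween-20 and 2.5 ug/ml poly(dI-dC); started with 200 nM TAMRA/BHQ-2 forked duplex and 2 mM ATP. Unwinding read as fluorescence (525/598 nm), two reads 2 h apart.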
DNA dye displace: displaces fluorescent dye from DNA, flagging APE1 artifacts; shares compounds with APE1 inh-1; DNA fluorescent dye displacement counterscreen, fluorescence; Potency, µM (doses to about 28.5 µM), most hits filed as inhibitors; hit rate 7% among 480; AID 2564;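 also: loss of thiazole orange fluorescence as the dye is displaced from duplex DNA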
Endo IV inh: blocks E. coli endonuclease IV DNA cleavage | E. coli Endo IV, fluorogenic AP-site DNA cleavage | shares compounds with APE1 inh-1 | hit rate 4% among 560 | Potency, µM (doses to about 27.1 µM), actives largely listed as inhibitors
APE1 inh-2: confirmation of inhibitors of human APE1 endonuclease. shares compounds with APE1 inh-1. purified APE1, fluorogenic abasic-site DNA cleavage. Potency, µM (highest dose often 57.1 µM), usual class: inhibitors. hit rate 44% among 750. AID 2572; also: nearly all actives have a fitted effect of over 30% in size
APE1 FP: compounds that displace a DNA probe from human APE1; shares compounds with APE1 inh-1; APE1 binding to TAMRA-labelled double-stranded DNA, fluorescence polarization displacement; Potency, µM (highest dose often 28.5 µM), actives largely listed as inhibitors; hit rate 7% among 480; AID 2573
BLM inh-2: BLM (human) helicase inhibition, confirmation | Potency, µM, hits mostly inhibitors | AID 2585 | shares compounds with BLM inh-1 | hit rate 40% among 220 | BLM DNA unwinding, fluorescence quenching, biochemical;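 also: strand separation dequenches TAMRA so unwinding raises red fluorescence; series mostly up to about 69 µM; nearly all actives have a fitted effect of over 45% in size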
RECQ1 conf: confirmation of human RECQ1 helicase inhibitors | AID 2708 | hit rate 28% among 610 | RECQ1 helicase DNA unwinding, fluorescence | shares compounds with RECQ1 inh-1 | Potency, µM (doses to about 229 µM), hits mostly inhibitors; also: nearly all actives have a fitted effect of over 45% in size
ADP FP counter: counter-screen for RECQ1 inhibitors: ADP displacement; ADP fluorescence polarization displacement counterscreen; shares compounds with RECQ1 inh-1; Potency, µM (top dose mostly 228 µM), usual class: inhibitors; AID 2711; hit rate 27% among 530; also: nearly all actives have a fitted effect of over 45% in size
RECQ1 inh-2: RECQ1 helicase inhibition confirmed, round 2 | shares compounds with RECQ1 inh-1 | recombinant RECQ1 DNA unwinding, red fluorescence | Potency, µM (series often up to 119 µM), actives largely listed as inhibitors | hit rate 15% among 1,100; also: nearly all actives have a fitted effect of over 50% in size
Each line names hits and unclear results; the compound was inactive in the other large screens (follow-up assays come after a bar, where shown). Unless noted, calls follow the shape of the dose curve; as a rule, active = well fitted curve in the direction sought with a large enough effect; inconclusive = small, poorly fitted or top-dose-only effect, or another doubt; inactive = no such curve, though single readings can be large; an effect the other way counts as inactive or inconclusive.

CCOc1ccccc1-c1nnc2n1N=C(c1ccc(OC)c(OC)c1)CS2	APE1 inh-1 10µM (no result: PKM2 activator, JMJD2E inh) | DNA dye displace inconclusive | Endo IV inh inactive | APE1 inh-2 inactive | APE1 FP inconclusive | RECQ1 conf inactive
O=c1cc(CSc2ccc(Cl)cc2)[nH]c2[nH]n(-c3ccccc3)c(=O)c12	RECQ1 inh-1 inconclusive | RECQ1 inh-2 inactive
COc1c(O)cc2c(=O)oc3c(OC)c(O)cc4c(=O)oc1c2c34	JMJD2E inh 7.1µM, BLM inh-1 14µM, APE1 inh-1 1.3µM, RECQ1 inh-1 3.2µM (no result: PKM2 activator) | DNA dye displace 6.3µM | Endo IV inh inactive | APE1 inh-2 0.45µM | APE1 FP inactive | RECQ1 inh-2 0.79µM
Oc1ccc(-c2cn3c(n2)SCC3)cc1O	JMJD2E inh 13µM, BLM inh-1 16µM, APE1 inh-1 1.6µM, RECQ1 inh-1 2.5µM | DNA dye displace inactive | Endo IV inh inactive | APE1 inh-2 13µM | APE1 FP inactive | BLM inh-2 inconclusive | RECQ1 inh-2 7.1µM
CC(=O)Nc1sc2c(c1-c1nc3ccccc3s1)CCN(C(C)C)C2	JMJD2E inh inconclusive, APE1 inh-1 13µM, RECQ1 inh-1 inconclusive | DNA dye displace inactive | Endo IV inh 13µM | APE1 inh-2 3.5µM | APE1 FP 2.5µM | BLM inh-2 inactive | RECQ1 inh-2 45µM
CCOC(=O)c1ccc2c(c1)nc(SCC(=O)c1cc3ccccc3o1)n2CC	RECQ1 inh-1 inconclusive | RECQ1 inh-2 inconclusive
C[C@H]1Cc2c(COc3ccccc3)nc3c(c2CO1)CN(C(=O)c1ccco1)CC3	none
O=C1CC(Nc2ccc(N3CCOCC3)cc2)C(=O)N1c1cccc(C(F)(F)F)c1 (stereo not drawn)	JMJD2E inh inconclusive, RECQ1 inh-1 inconclusive | RECQ1 inh-2 inactive
COc1ccc(CCNC(=O)c2ccc3c(c2)CCN3S(=O)(=O)c2ccc(Cl)cc2)cc1	none (no result: PKM2 activator, JMJD2E inh, APE1 inh-1, RECQ1 inh-1)
CCc1nnc(NC(=O)c2sc3nc4c(cc3c2N)CCCCCC4)s1	JMJD2E inh inconclusive, RECQ1 inh-1 inconclusive | RECQ1 inh-2 inconclusive
COc1cc(O)c2c(c1)oc(=O)c1c3cc(O)c(O)cc3oc21	BLM inh-1 13µM, APE1 inh-1 1.8µM, RECQ1 inh-1 2.5µM (no result: PKM2 activator, JMJD2E inh) | DNA dye displace 8.9µM | Endo IV inh inactive | APE1 inh-2 4.5µM | APE1 FP inactive | RECQ1 conf 14µM | ADP FP counter 45µM | RECQ1 inh-2 2.2µM
COC(=O)[C@@H](NC(=O)N1CCc2nc(-c3ccc(OC)cc3C)c3c(c2C1)CO[C@@H](c1ccccc1)C3)C(C)C	none
NC(=O)c1ccc(-n2nnnc2SCC(=O)c2ccc(O)c(O)c2)cc1	JMJD2E inh 0.71µM, APE1 inh-1 4µM, RECQ1 inh-1 8.9µM (no result: PKM2 activator) | DNA dye displace inactive | Endo IV inh inactive | APE1 inh-2 11µM | APE1 FP inactive | RECQ1 inh-2 inconclusive
